Experimental data reported in PubChem BioAssay (Tox21).
Records with an inconclusive call do not appear. Unmarked numbers belong to inactive results. Activity calls are given as the source filed them. Calls follow the shape of the dose curve; as a rule, active = well fitted inhibition curve with a large enough effect in the signal ratio in the repeat runs (not every such curve was filed as active); inconclusive = weak or mixed curves, or effect the other way; inactive = no such curve, though single readings can be large or run the other way; the % refers to the signal ratio.

biological target: Estrogen receptor beta (Homo sapiens) (UniProt Q92731); test: qHTS assay to identify small molecule antagonists of the estrogen receptor beta (ER-beta) signaling pathway (AID 1259378); conditions: ER-beta-UAS-bla HEK293T, beta-lactamase FRET ratio, 16 h; series mostly up to 92.4 µM; activity, negative = inhibition: at the top concentration
Sequence (Q92731 whole entry, looked up): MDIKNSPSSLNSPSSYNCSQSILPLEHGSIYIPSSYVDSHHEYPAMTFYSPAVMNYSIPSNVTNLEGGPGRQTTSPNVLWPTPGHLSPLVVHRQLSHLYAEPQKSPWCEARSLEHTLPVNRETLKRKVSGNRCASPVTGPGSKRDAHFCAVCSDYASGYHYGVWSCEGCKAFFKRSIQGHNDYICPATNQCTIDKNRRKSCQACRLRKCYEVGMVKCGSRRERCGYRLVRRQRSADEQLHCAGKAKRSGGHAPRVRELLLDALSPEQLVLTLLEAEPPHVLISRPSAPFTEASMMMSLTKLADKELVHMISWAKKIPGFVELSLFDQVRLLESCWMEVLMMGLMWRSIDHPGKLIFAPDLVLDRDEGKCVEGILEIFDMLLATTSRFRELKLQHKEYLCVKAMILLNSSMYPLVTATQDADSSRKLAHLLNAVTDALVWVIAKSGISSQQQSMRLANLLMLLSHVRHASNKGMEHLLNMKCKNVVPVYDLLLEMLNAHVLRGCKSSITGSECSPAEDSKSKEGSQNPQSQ
Description: National Center for Advancing Translational Sciences [NCATS]
NIH Chemical Genomics Center [NCGC]
U.S. Environmental Protection Agency [EPA]
National Institutes of Environmental Health Sciences [NIEHS]
National Toxicology Program [NTP]
U.S. Food and Drug Administration [FDA]
Estrogen receptor (ER), a nuclear hormone receptor, plays an important role in development, metabolic homeostasis and reproduction. Two subtypes of ER, ER-alpha and ER-beta, have similar expression patterns with some uniqueness in both types. Endocrine disrupting chemicals (EDCs) and their interactions with steroid hormone receptors like ER causes disruption of normal endocrine function. To identify the compounds that inhibit ER signaling, an ER-beta-UAS-bla GripTite cell line (Life Technologies, Madison, WI, USA) containing a beta-lactamase reporter gene under the control of an UAS response element was used to screen Tox21 10K compound library.
Tox21 Assay Protocol Summary:
ER-beta-UAS-bla HEK293T cells were dispensed at 2,000 cells/4 uL of assay medium containing 2% charcoal stripped FBS per well into black wall/clear-bottom 1536-well plates using a Multidrop Combi (ThermoFisher Scientific, Waltham, MA) dispenser. After the assay plates were incubated at a 37C and 5% CO2 for 6 hr, 23 nL of compounds dissolved in DMSO, positive controls or DMSO only was transferred to the assay plate by a Pintool station (Kalypsys, San Diego, CA), followed by addition of 1 uL (1nM as final concentration) of 17-beta-estradiol (E2) in assay medium using a BioRAPTR FRD (Flying Reagent Dispenser, Aurora Discovery, San Diego, CA). The plates were incubated at 37C and 5% CO2 for 16 hr. Then 1 uL of LiveBLAzerTM B/G FRET substrate was added using a Flying Reagent Dispenser, the plates were incubated at room temperature for 2 hours, and fluorescence intensity was measured by an Envision plate reader (PerkinElmer, Shelton, CT).
% is scaled to controls: 0 for no effect and ±100 for the full control effect; potency is read from the fitted curve at half-maximal effect.

Row | Compound | activity, negative = inhibition | Potency
1 | CC1CN(c2cc3c(cc2F)c(=O)c(C(=O)O)cn3-c2ccc(F)cc2F)CCN1 (stereo not given) | 1.81% [at 8.39 µM] | 
2 | CCOC(=O)c1ccccc1C | 5.18% | 
3 | Cc1occc1C(=O)Nc1ccc(C(=O)N2CCC(F)(F)/C(=C\C(=O)N3CCC(N4CCCCC4)CC3)c3ccccc32)cc1 | -24.1% [at 42.5 µM] | 
4 | O=C(CCC1CCN(Cc2ccccc2)CC1)c1ccc2c(c1)NCCCC2 | -25.4% [at 42.5 µM] | 
5 | CC[C@@H]([C@H](C)O)n1ncn(-c2ccc(N3CCN(c4ccc(OC[C@@H]5CO[C@@](Cn6cncn6)(c6ccc(F)cc6F)C5)cc4)CC3)cc2)c1=O |  | 5.96 µM (active)
6 | CCCCCCCCCCCCCCCCBr | 8% [at 19 µM] | 
7 | CC#N | 3.44% | 
8 | O=C(N[C@@H](c1ccccc1)[C@@H]1CCCCN1)c1cccc(C(F)(F)F)c1Cl |  | 43.3 µM (active)
9 | CCCCCCCC/C=C\CCCCCCCC(=O)OC | -20.8% | 
10 | Cc1cc(OI)c(C(C)C)cc1-c1cc(C(C)C)c(OI)cc1C | 7.8% [at 42.5 µM] | 
11 | CCOC(=O)c1ccccc1OC | 0% | 
12 | CN1CCCN=C1/C=C/c1cccs1 | 2.24% [at 42.5 µM] | 
13 | CCOC(=O)OCC | 1.46% | 
14 | Cn1c(=O)c2c(ncn2CC(=O)O)n(C)c1=O | -1.17% [at 42.5 µM] | 
15 | OC/C(Br)=C(\Br)CO | 6.26% | 
16 | CN1CCN(c2c(F)cc3c(=O)c(C(=O)O)cn4c3c2OCN4C)CC1 | 2.63% [at 19 µM] | 
17 | CO[C@H]1O[C@H](CO)[C@@H](O)[C@H](O)[C@H]1O | 0.341% | 
18 | O=C(O)c1cccc(O)c1 | -2.3% | 
19 | COc1ccccc1N=Nc1c(S(=O)(=O)O)cc2cc(S(=O)(=O)O)cc(NC(C)=O)c2c1O | 6.88% | 
20 | CCCOCCOCCO | 7.49% | 

Row | Compound | activity, negative = inhibition | Potency
21 | CC(C)(C)C(=O)O | 3.65% | 
22 | CCC(C)=O | 0.621% | 
23 | CCN(CC)CCNC(=O)c1ccc(NC(C)=O)cc1 | 7.51% [at 42.5 µM] | 
24 | C[Si](NC1CCCCC1)(NC1CCCCC1)NC1CCCCC1 | -6.2% | 
25 | C=C(C)C(=O)OCCOC(=O)CC(C)=O | 22.4% | 
26 | CCCCCCCCCOC(C)=O | 11.6% | 
27 | COc1ccc(C(=O)c2cccc(O)c2)c(OC)c1 |  | 43.2 µM (active)
28 | CC1(C)C(=O)N(Br)C(=O)N1Cl | 12.1% | 
29 | CC(C)(O)c1ccccc1CC[C@@H](SCC1(CC(=O)O)CC1)c1cccc(/C=C/c2ccc3ccc(Cl)cc3n2)c1 | -1.93% [at 42.5 µM] | 
30 | CC(=O)Oc1ccc(C(=C2CCCCC2)c2ccc(OC(C)=O)cc2)cc1 |  | 0.0106 µM (active)
31 | CCCCCCOC(=O)C(C)C | 16.2% | 
32 | CCOC(=O)/C=C/C(=O)O | 20.4% | 
33 | O=C1OCCN1/N=C/c1ccc([N+](=O)[O-])o1 | -12.6% [at 42.5 µM] | 
34 | CC(C)(CCl)c1ccccc1 | -1.79% | 
35 | C=CC(C)=CCC=C(C)C | 19.2% | 
36 | CC(=O)[C@H]1CC[C@H]2[C@@H]3C[C@H](C)C4=CC(=O)CC[C@]4(C)[C@H]3[C@@H](O)C[C@]12C | -1.23% [at 42.5 µM] | 
37 | CO[C@@]12[C@H](COC(N)=O)C3=C(C(=O)C(C)=C(N)C3=O)N1C[C@@H]1N[C@@H]12 |  | 18.8 µM (active)
38 | NC(=O)Nc1ccc(Cl)cc1 | -4.97% | 
39 | CC1(C)O[C@@H]2C[C@H]3[C@@H]4CCC5=CC(=O)C=C[C@]5(C)[C@H]4[C@@H](O)C[C@]3(C)[C@]2(C(=O)CO)O1 | 0.155% [at 42.5 µM] | 
40 | CCC(=O)OC/C=C/c1ccccc1 |  | inactive
